These results are taken from PubChem BioAssay (NCATS).

Records with an inconclusive call do not appear. The source made the active and inactive calls. Unless noted, the call rests on the fitted dose curve; in most records, active means well fitted curve in the direction sought with a large enough effect; inconclusive means small, poorly fitted or top-dose-only effect, or another doubt; inactive means no such curve, though single readings can be large; an effect the other way counts as inactive or inconclusive.

Test [1] deals with ATPase family AAA domain-containing protein 5 (Homo sapiens) (UniProt Q96QE3). Kind of test: Validation screen for small molecules that inhibit ELG1-dependent DNA repair in human embryonic kidney (HEK293T) cells expressing luciferase-tagged ELG1 (AID 493107).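 Further: series mostly up to about 46 µM; on the % scale 0 is the no-effect control and ±100 the full control effect; inhibitors lower the ELG1-luciferase luminescence signal; nearly all actives have a fitted effect of over 70% in size.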 A digest of the protocol: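 Luciferase read-out, ONE-Glo, 30 min at room temperature, follows 16 h co-exposure at 37 C of compound and the DNA-damaging agent 5-fluorouridine. Cells: HEK293T with ELG1-luciferase fusion, 2,000 per well, DMSO as vehicle.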

In test [2] the target is Thyrotropin-releasing hormone receptor (Homo sapiens) (UniProt P34981). Kind of test: qHTS for Small Molecule Agonists and Allosteric Enhancers of Human TRH Receptor: Validation Screen for Agonists (AID 493127;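 active means calcium activation more than 3 SD above the typical response in the agonist read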;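 further: intracellular calcium rise by fluo-8 fluorescence before TRH EC20 addition; 0% is about no effect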). The note with it: TRH receptor agonist cell assay; at 2 µM; stronger effect = higher value. In a few lines:
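Compound-evoked intracellular calcium release in fluo-8-loaded TRHR cells, read kinetically on FDSS (Ex 480/Em 530, 1 s/cycle) after 23 nL pintool transfer. Agonist phase preceded 10 nM TRH EC20 addition.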
For orientation: qHTS replaces the single test concentration by a dilution series.

A short description of test [3]: qHTS for Inhibitors of Cell Surface uPA Generation: Validation Assay (AID 493164).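 Further: RAW 264.7 macrophage cells exposed to compound for 18 h; 0% is about no effect.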 In a few lines:
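ATP-Lite luminescence read-out: ATP remains high when uPA activity-dependent LF translocation into the cytoplasm is blocked. RAW 264.7 cells, 18 h compound exposure at 37 C; 7-point titration, 2.45 nM to 38.3 uM final.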

For test [4], the target named is Galactokinase (Homo sapiens) (UniProt P51570). Kind of test: qHTS Validation Assay for Inhibitors of Human Galactokinase (GALK) (AID 493189). Further: 0% is about no effect. A digest of the protocol:
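GALK (5 nM) with 35 uM ATP and 100 uM galactose in HEPES pH 8.0 with MgCl2, NaCl, DTT and BSA. Reaction ran 1 h at room temperature. Residual ATP read by Kinase-Glo Plus luminescence.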

Test [5] is described as follows: Validation screen for small molecules that induce DNA re-replication in SW480 colon adenocarcinoma cells (AID 504364). Further: 0% is about no effect. In a few lines: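 Image-based DNA content read-out: Hoechst stain 40 min, total nuclear fluorescence intensity (ex 405 nm, em 500-530 nm) after 48 h compound exposure of 250 SW480 cells/well at 37 C, 5% CO2, versus DMSO vehicle.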
For test [6], the target named is phosphoglycerate mutase (Leishmania major) (UniProt Q4Q090). The experiment in a line: qHTS Validation Assay to Find Inhibitors of Phosphoglycerate Mutase (AID 504548).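 Further: end-point luminescence from Kinase-GloPlus after the PGAM reaction; series mostly up to about 58 µM; on the % scale 0 is the no-effect control and ±100 the full control effect.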 A digest of the protocol:
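Inhibition of L. major PGAM was assessed by Kinase-GloPlus luminescence following a 45-minute room-temperature reaction with enzyme at 1.25nM final.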

Test [7] deals with Ubiquitin carboxyl-terminal hydrolase 1 (Homo sapiens) (UniProt O94782). Kind of test: Inhibitors of USP1/UAF1: Pilot qHTS (AID 504865).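 Further: rhodamine fluorescence freed from ubiquitin-rhodamine substrate followed over time; top concentration of the series differs between compounds; on the % scale 0 is the no-effect control and ±100 the full control effect; nearly all actives have a fitted effect of over 35% in size.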 In a few lines:
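USP1/UAF1 complex at 1 nM preincubated 15 min at room temperature with compound, then Ub-Rho substrate added at 150 nM final. Fluorescence (480/540 nm) read kinetically in 50 mM HEPES pH 7.8, 0.5 mM EDTA, 1 mM TCEP, 0.1 mg/ml BSA, 0.01% Tween-20.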

Test [8] can be described thus: qHTS for Inhibitors of ATXN expression: Validation of Cytotoxic Assay (AID 588349). Further: on the % scale 0 is the no-effect control and ±100 the full control effect. A digest of the protocol: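 Cytotoxicity counter-screen: ATP-based luminescent viability (CellTiter Glo) after 72 hr exposure of HEK293 cells to a compound titration at 37 degrees C.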
Test [9] addresses Estrogen receptor (Homo sapiens) (UniProt P03372). Kind of test: qHTS assay for small molecule antagonists of estrogen receptor alpha signaling (AID 588513; active means well fitted curve in the direction sought with a large enough effect in the signal ratio, with a control signal flat, not every such curve was filed as active; the % refers to the signal ratio; further: on the % scale 0 is the no-effect control and ±100 the full control effect). A digest of the protocol: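 ER-alpha-UAS-bla GripTite HEK 293 cells in 2% charcoal/dextran-treated FBS medium; compounds titrated (1:2, duplicate), then stimulated with 0.5 nM 17-beta-estradiol for 18 h at 37C. CCF4 beta-lactamase fluorescence; Hill-fit IC50 and efficacy.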

Test [10] is described as follows: Nrf2 qHTS screen for inhibitors: Validation (AID 493153; active means well fitted inhibition curve with a large enough effect in the main read-out, with a control signal flat, not every such curve was filed as active). The note with it: Potency: luciferase luminescence; viability change: measured here: cytotoxicity max response. A digest of the protocol: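 Concentration-response on A549 ARE_Fluc reporter cells exposed 18-24 h at 37 C, 5% CO2. Cytotoxicity read first by CellTiter-Fluor fluorescence (Ex 405/Em 525), then Nrf2 inhibition by BugLite luminescence after 15 min.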

Test [11] concerns the target Phosphoglycerate kinase, glycosomal (Trypanosoma brucei brucei) (UniProt P07378). The experiment in a line: qHTS Validation Assay to Find Inhibitors of Phosphoglycerate Kinase (AID 504547).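 Further: control wells lack PGK and mark full inhibition.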 A digest of the protocol: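 In TEA buffer (100mM, pH 7.6) containing 5mM MgCl2 and 0.01% Tween-20, the GAPDH-coupled PGK reaction proceeded for 60 minutes at room temperature before a single luminescence reading using Kinase-Glo Plus.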

In test [12] the target is DNA dC->dU-editing enzyme APOBEC-3G (Homo sapiens) (UniProt Q9HC16). The experiment in a line: qHTS for inhibitors of Vif-A3G interactions: Validation (AID 588379). Further: 0% is about no effect. A digest of the protocol:
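Yellow fluorescence (Ex 488, Em 500-530) of Vif-coexpressing HeLa A3G-eYFP cells, scanned by Acumen cytometer, reports blocked A3G degradation. Cells plated at 700/well overnight at 37 deg C before compound addition, then a further overnight compound incubation at 37 deg C.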

The nature of test [13]: Validation screen for small molecules that induce genotoxicity in human embryonic kidney (HEK293T) cells expressing luciferase-tagged ELG1 (AID 493106). Further: potency means the concentration at half of the fitted maximal effect. A digest of the protocol: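 ELG1-luciferase reporter readout (ONE-Glo, 30 min, room temperature) after 16 hr compound treatment at 37 °C of HEK293T cells at 2,000 per well. Rising luminescence flags genotoxic stress.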
Test [14] is described as follows: qHTS for Inhibitors of ATXN expression: Validation (AID 588378). Further: nearly all actives have a fitted effect of over 75% in size. Further: potency means the concentration at half of the fitted maximal effect. In a few lines:
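HEK293 cells carrying ATXN2-firefly luciferase reporter, treated with compound 24 h at 37 °C. Viability read first by CellTiter-Fluor (405/525 nm), then reporter expression by Bright-Glo luminescence; controls were a known ATXN2 expression inhibitor and a luciferase inhibitor.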

Test [15] deals with Peptidyl-prolyl cis-trans isomerase NIMA-interacting 1 (Homo sapiens) (UniProt Q13526). Kind of test: qHTS Validation Assay to Find Inhibitors of Pin1 (AID 504536; active means well fitted inhibition curve with a large enough effect in the polarisation, with a control signal flat, not every such curve was filed as active; the % refers to the polarisation;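 further: 0% = full Pin1 enzyme wells and -100% = no-enzyme wells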). In a few lines: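 Fluorescence polarization competition: compounds (titration) displace HiFluor-488-labeled Pin1-1b peptide from Pin1 (0.3 uM final) in pH 7.5 HEPES buffer with DTT, 10 min at room temperature; %Activity normalized to no-enzyme wells, curves fitted.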

The target of test [16] is Bile acid receptor (Homo sapiens) (UniProt Q96RI1). The experiment in a line: qHTS assay for small molecule antagonists of farnesoid X receptor signaling (AID 588526; calls by dose curve; further: on the % scale 0 is the no-effect control and ±100 the full control effect). A digest of the protocol: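 Concentration-response titrations were fitted to the Hill equation for half-maximal inhibition and maximal response, with data normalised to 50 uM chenodeoxycholic acid and DMSO control wells. Cells: FXR-UAS-bla HEK293T, dialyzed FBS.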

The target of test [17] is Estrogen receptor (Homo sapiens) (UniProt P03372). Kind of test: qHTS assay for small molecule agonists of estrogen receptor alpha signaling (AID 588514; calls by dose curve;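 further: 0% = vehicle only and 100% = reference agonist; nearly all actives have a fitted effect of over 70% in size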). A digest of the protocol: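 EC50 and efficacy came from Hill fits of beta-lactamase reporter signal (CCF4 dye, 2 h at room temperature) scaled between DMSO and 20 nM 17-beta-estradiol. Agonist mode: HEK293 ER-alpha-UAS-bla cells in charcoal/dextran-stripped serum medium, 18 h compound exposure at 37 C.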
Estrogen receptor (Homo sapiens), sequence (P03372 whole entry, looked up): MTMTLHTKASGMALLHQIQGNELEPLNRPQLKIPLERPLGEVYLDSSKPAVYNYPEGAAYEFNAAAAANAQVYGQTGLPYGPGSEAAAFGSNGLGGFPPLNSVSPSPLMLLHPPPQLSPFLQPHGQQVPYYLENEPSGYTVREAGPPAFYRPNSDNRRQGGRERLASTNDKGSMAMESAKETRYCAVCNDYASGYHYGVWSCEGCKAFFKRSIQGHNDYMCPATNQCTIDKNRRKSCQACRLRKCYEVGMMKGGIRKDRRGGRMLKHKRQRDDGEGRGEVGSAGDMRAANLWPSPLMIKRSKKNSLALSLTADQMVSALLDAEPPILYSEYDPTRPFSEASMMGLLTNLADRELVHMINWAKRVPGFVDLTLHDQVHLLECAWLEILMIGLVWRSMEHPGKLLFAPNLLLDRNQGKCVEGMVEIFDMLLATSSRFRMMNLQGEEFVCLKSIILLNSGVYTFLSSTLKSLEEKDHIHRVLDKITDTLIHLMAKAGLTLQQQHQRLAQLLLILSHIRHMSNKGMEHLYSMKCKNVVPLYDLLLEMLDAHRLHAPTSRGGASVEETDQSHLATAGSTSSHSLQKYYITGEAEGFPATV

Ubiquitin carboxyl-terminal hydrolase 1 (Homo sapiens), sequence (O94782 whole entry, looked up): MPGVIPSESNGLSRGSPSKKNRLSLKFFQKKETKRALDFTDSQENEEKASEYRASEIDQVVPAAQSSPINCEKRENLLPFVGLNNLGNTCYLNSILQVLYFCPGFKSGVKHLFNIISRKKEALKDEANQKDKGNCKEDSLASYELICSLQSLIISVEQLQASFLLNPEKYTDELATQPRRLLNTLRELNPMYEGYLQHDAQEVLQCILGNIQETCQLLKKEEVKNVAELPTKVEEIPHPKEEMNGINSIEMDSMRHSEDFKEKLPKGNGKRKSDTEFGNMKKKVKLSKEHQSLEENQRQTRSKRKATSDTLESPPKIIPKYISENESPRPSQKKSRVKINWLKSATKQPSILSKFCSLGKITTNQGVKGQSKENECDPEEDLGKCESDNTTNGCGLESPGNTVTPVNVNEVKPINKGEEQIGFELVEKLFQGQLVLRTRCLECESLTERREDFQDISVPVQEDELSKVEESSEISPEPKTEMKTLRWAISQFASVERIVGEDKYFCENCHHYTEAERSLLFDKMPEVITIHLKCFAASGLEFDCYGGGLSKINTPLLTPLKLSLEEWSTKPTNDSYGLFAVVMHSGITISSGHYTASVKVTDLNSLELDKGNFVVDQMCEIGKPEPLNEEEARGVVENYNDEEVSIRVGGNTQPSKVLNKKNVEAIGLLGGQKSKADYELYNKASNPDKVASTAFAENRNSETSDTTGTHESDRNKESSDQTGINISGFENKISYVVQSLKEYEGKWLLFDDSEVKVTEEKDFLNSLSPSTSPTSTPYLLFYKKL
Bile acid receptor (Homo sapiens), sequence (Q96RI1 whole entry, looked up): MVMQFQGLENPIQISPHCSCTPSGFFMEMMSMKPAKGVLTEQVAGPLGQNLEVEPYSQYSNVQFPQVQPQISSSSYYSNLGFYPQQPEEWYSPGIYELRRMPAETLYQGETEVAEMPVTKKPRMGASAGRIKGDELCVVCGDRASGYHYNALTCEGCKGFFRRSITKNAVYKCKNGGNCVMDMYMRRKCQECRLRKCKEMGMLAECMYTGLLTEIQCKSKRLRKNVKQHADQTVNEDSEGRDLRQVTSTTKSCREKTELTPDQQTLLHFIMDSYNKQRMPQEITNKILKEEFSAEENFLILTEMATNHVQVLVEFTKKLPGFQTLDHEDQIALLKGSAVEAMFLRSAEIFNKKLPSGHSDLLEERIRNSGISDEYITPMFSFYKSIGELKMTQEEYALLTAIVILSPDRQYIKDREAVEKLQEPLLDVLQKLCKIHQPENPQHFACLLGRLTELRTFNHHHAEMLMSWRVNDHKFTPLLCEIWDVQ
Peptidyl-prolyl cis-trans isomerase NIMA-interacting 1 (Homo sapiens), sequence (Q13526 whole entry, looked up): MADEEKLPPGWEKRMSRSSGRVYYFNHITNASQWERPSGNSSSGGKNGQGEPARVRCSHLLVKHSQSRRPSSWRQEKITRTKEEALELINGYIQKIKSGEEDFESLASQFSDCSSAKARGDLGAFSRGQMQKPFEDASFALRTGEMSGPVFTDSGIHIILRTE
Galactokinase (Homo sapiens), sequence (P51570 whole entry, looked up): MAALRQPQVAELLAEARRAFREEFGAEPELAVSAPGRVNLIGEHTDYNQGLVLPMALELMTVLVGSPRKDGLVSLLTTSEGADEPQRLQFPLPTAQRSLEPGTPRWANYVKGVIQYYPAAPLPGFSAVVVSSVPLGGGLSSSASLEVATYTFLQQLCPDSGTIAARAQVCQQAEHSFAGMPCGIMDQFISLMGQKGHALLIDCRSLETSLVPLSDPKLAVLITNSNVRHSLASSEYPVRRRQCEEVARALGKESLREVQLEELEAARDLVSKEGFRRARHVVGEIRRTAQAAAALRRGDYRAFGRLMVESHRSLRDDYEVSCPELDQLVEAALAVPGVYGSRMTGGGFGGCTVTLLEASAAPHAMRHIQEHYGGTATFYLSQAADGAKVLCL
phosphoglycerate mutase (Leishmania major), sequence (Q4Q090 1-553): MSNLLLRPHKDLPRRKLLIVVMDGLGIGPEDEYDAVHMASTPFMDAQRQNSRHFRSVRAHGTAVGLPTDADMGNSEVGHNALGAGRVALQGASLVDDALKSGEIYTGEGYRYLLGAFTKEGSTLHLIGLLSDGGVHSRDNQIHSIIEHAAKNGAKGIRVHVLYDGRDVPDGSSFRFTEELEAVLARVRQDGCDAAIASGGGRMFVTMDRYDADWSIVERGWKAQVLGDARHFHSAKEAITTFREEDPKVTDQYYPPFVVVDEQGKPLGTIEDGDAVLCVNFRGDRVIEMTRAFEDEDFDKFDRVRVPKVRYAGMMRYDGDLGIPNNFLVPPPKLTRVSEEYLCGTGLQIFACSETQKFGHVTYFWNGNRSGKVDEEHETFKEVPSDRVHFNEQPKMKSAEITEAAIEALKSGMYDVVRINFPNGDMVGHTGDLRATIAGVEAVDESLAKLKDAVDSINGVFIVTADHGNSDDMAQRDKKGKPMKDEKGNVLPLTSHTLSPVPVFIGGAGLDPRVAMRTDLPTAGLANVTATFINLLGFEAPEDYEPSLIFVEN
Phosphoglycerate kinase, glycosomal (Trypanosoma brucei brucei), sequence (P07378 whole entry, looked up): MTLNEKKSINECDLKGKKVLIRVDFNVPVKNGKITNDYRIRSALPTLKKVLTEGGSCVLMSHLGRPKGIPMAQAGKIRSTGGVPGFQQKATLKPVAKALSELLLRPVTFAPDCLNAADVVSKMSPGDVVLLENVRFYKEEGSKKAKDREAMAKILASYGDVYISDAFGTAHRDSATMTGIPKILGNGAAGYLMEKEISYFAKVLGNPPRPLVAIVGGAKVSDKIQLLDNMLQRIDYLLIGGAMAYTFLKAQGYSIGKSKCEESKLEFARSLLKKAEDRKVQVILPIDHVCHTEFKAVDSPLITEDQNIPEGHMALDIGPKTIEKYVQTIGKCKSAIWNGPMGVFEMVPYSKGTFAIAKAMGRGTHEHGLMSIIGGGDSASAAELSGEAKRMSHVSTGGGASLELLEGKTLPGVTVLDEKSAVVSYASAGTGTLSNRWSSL
DNA dC->dU-editing enzyme APOBEC-3G (Homo sapiens), sequence (Q9HC16 whole entry, looked up): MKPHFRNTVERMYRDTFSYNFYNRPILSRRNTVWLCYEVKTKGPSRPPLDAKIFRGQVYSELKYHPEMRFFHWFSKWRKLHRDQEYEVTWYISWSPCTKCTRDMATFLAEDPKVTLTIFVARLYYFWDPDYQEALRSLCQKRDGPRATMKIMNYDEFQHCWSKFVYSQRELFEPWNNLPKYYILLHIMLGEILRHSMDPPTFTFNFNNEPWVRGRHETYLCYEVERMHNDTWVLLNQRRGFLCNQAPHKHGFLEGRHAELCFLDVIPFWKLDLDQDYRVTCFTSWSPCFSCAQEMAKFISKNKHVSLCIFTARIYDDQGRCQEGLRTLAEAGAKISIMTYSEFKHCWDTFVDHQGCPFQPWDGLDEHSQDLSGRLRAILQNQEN
Thyrotropin-releasing hormone receptor (Homo sapiens), sequence (P34981 whole entry, looked up): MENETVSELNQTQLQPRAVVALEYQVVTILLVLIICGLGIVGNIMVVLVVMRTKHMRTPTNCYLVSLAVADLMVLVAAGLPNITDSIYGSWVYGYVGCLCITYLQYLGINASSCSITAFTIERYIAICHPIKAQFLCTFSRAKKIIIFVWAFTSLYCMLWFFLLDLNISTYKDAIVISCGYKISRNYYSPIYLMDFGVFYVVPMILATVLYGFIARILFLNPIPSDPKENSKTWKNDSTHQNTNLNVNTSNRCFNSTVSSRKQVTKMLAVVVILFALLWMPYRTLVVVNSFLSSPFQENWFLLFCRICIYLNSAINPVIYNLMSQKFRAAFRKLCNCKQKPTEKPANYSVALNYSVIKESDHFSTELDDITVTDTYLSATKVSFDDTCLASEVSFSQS

On to `O=c1[nH]cc(F)c(=O)[nH]1`, for which the Potency entry in [1], in [4], in test [5] and in test [7] was “inactive” throughout. Also, the activation in [2] was 0.812% (inactive). In addition, the call in test [3], in [6], in [8] and in test [9] was inactive.
As for `COc1cc2nc(N3CCN(C(=O)c4ccco4)CC3)nc(N)c2cc1OC`, the Potency entry in [10] and in test [11] was “inactive” each time. Besides, the viability change in test [10] was -4.77%. In addition, the compound was classed as inactive in [3], in test [6] and in [12].
As for `NC(CO)C(=O)NNCc1ccc(O)c(O)c1O` (stereo not given), the Potency entry in test [13], in test [1], in [10], in [4], in test [11] and in [7] was “inactive” each time. Further, the Potency result in test [14] was “inactive”. In addition, the viability change in test [10] was -7.62%. Further, the compound was classed as inactive in test [3] and in test [6].
Consider `CCC1(c2ccccc2)C(=O)NCNC1=O`, for which the Potency result in test [1], in test [10], in test [4], in test [5], in [15] and in test [7] was “inactive” each time. Besides, the Potency entry in test [14] and in [16] was “inactive” in each case. Also, in test [10], the viability change stood at 0.001%. Further, the outcome in [3], in test [6], in test [8] and in [12] was inactive.
For `COc1ccc(CCN(C)CCCC(C#N)(c2ccc(OC)c(OC)c2)C(C)C)cc1OC` (stereo not given), the activation in [2] is 7.06% (inactive). Moreover, the result in test [3], in test [6] and in test [12] was inactive.
In the case of `CN1CCN2c3ccccc3Cc3ccccc3C2C1` (stereo not given), the Potency entry in test [13], in [10], in [15] and in [7] was “inactive” in each case. Also, in test [2], the activation is -4.88% (inactive). In addition, in test [10], the viability change is -3.01%.
Regarding `COC(=O)Nc1nc2ccc(C(=O)c3cccs3)cc2[nH]1`, the Potency in test [13] was 2.31 µM (active). The Potency entry in test [1], in test [10], in test [4], in test [7] and in test [14] was “inactive” throughout. Besides, the viability change in [10] is -18.1%. Also, the call in test [3], in test [6] and in test [12] was inactive.
Take `CNCCCC12CCC(c3ccccc31)c1ccccc12`: the Potency entry in test [13], in test [10], in test [4], in [15], in test [11] and in test [7] was “inactive” throughout. Also, in test [2], the activation is 3.31% (inactive). Besides, the viability change in test [10] worked out at 1.81%. Also, the outcome in [3], in test [6] and in test [12] was inactive. The Potency in [14] is 15.8 µM (active).
Take `COc1ccc2[nH]cc(CCNC(C)=O)c2c1`: the Potency entry in test [13], in test [10], in [4], in test [5], in test [15] and in test [7] was “inactive” throughout. The Potency result in test [14] and in test [16] was “inactive” each time. For the same compound, in [2], the activation was -2.38% (inactive). Besides, in test [10], the viability change is -12.9%. Also, the outcome in test [3], in test [6], in test [12], in [9] and in test [17] was inactive.
Take `C[C@H]1c2cccc(O)c2C(O)=C2C(=O)[C@]3(O)C(O)=C(C(N)=O)C(=O)[C@@H](N(C)C)[C@@H]3[C@@H](O)[C@@H]21`: the Potency result in test [13], in [1], in [15], in test [11], in test [7] and in test [14] was “inactive” throughout. For the same compound, the compound was called inactive in [3], in test [6] and in [8].
Consider `Cn1ccc2cc3c(cc21)CCN3C(=O)Nc1cccnc1`, for which the Potency entry in [1], in [10], in test [4], in test [5], in test [15] and in test [11] was “inactive” throughout. In addition, the Potency result in test [14] is “inactive”. In addition, the activation in test [2] is 0.875% (inactive). The viability change in test [10] was -2.16%. The compound was classed as inactive in test [3], in test [6], in [8] and in [12].
For the compound `Nc1c2c(nc3ccccc13)CCCC2`, the Potency result in test [13], in test [10], in [4], in [11] and in test [7] was “inactive” in each case. In [2], the activation is 1.31% (inactive). In test [10], the viability change was -3.66%. The compound was classed as inactive in test [3], in test [6], in test [8], in test [12], in test [9] and in test [17].
As to `CN(C)CCCN1c2ccccc2CCc2ccc(Cl)cc21`, the Potency result in test [13], in [10], in test [4], in test [11] and in test [7] was “inactive” throughout. In test [2], the activation is 1.88% (inactive). Also, the viability change in [10] is -5.04%. Moreover, the outcome in [3] and in test [12] was inactive.
In the case of `Fc1ccc([C@@H]2CCNC[C@H]2COc2ccc3c(c2)OCO3)cc1`, the Potency entry in test [13], in test [10], in [4], in [15] and in test [7] was “inactive” in each case. Moreover, in test [2], the activation was 7.94% (inactive). The viability change in [10] was found to be 10.5%. Also, the call in [3] and in [6] was inactive. In test [14], the Potency was 35.5 µM (active).
Regarding `O=C(CCCN1CCC(O)(c2ccc(Cl)cc2)CC1)c1ccc(F)cc1`, the Potency entry in test [13], in test [10], in [4], in test [15], in [11] and in [7] was “inactive” in each case. Further, the Potency result in test [14] and in test [16] was “inactive” throughout. Further, the activation in test [2] was 4.81% (inactive). In addition, the viability change in [10] is 2.46%. Besides, the call in test [3], in [6] and in test [12] was inactive.
`COc1ccccc1N1CCN(CC(O)COc2cccc3ccccc23)CC1` (stereo not given): the Potency entry in test [13], in [10], in test [4], in [5] and in test [11] was “inactive” in each case. Moreover, in [10], the viability change is -28.8%. The result in [3] and in [6] was inactive.
